# Bioassay records (PubChem BioAssay)
# Sa growth inh = inhibitors of Staphylococcus aureus growth at 42 °C; S. aureus RN4220 growth, OD600, 20 h; stronger effect = lower value; relative growth, % (test concentration not listed); 170,000 tested, 0.53% active; AID 720641;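 active = relative growth at most 50% at the other temperature and 20+ points below 30 °C, or under 10% at both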
# S aureus helic = blocks Staphylococcus aureus DNA helicase | purified S. aureus helicase, fluorescence unwinding assay | inhibition, % (no concentration beside the values) | 120,000 tested, 0.05% active; in the data active = inhibition above about 25%, passing the limit was not always enough;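 note: 0% = mean of negative control wells and 100% = mean of positive control wells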
# The depositor's hits bear a star; . = no result shown; ! = not active in a repeat. The sample as a whole holds a higher share of hits than the screen did.
SMILES,Sa growth inh,S aureus helic
O=C(N=Nc1c(O)[nH]c(=O)[nH]c1=O)c1ccccn1,100.7,5.0
CCc1ccc(C(=O)NCCc2nnc(SC)n2CC)cc1,95.3,-9.0
COc1cccc2c1C(=O)c1c(O)c3c(c(O)c1C2=O)C[C@@](O)(C(=O)CO)C[C@@H]3O[C@H]1C[C@H](N)[C@@H](O)[C@H](C)O1,2.0*,.
Cc1cc2nc3ccc(=[N+](C)C)cc-3sc2cc1N,209,132*
COc1cccc2c1C(=O)c1c(O)c3c(c(O)c1C2=O)C[C@@](O)(C(=O)CO)C[C@@H]3O[C@H]1C[C@H](N)[C@H](O)[C@H](C)O1,1.8*!,.
CC1=C(c2ccccc2)S(=O)(=O)N=C1N1CCCC1,101.9,10.0
O=C(Nc1nnc(-c2ccc(Cl)cc2)o1)C1CC1,2.6*,6.0
Cc1ccc(NC(=S)N2CCC(N(C)CCN3CCOCC3)CC2)cc1C,91.1,-16.0
O=C(CCN1C(=O)/C(=C/c2ccccc2)SC1=S)Nc1ccccc1,.,-8.0
NC(=S)COc1ccc(F)cc1,100.1,25.0*
CCn1c(CNC(=O)c2ccccc2)n[nH]c1=S,94.8,2.0
COc1ccc(-c2n[nH]c(=S)o2)cc1OC,92.6,-15.0
C=CCNc1nc(-c2cc(C)n(C3CC3)c2C)cs1,88.2,13.0
CN(C1CCCCC1)S(=O)(=O)c1ccc(C(=O)Nc2nnc(-c3cccnc3)o2)cc1,2.3*,8.0
CCCn1nc(C(=O)N2CCc3ccccc32)c2ccccc2c1=O,45.6*,-6.0
Cc1c(Sc2ccc(Cl)cc2)cnn1C(=O)NC(C)C,99.3,.
COC(=O)c1c(O)c2ccccc2oc1=O,101.6,.
Cc1[nH]c2ccccc2c1C(Nc1ccccn1)c1cccs1 (centres undefined),.,1.0
NC(=O)N/N=C/c1ccc(-c2ccc(Cl)cc2)o1,93.1,8.0
Cc1nn(Cc2ccccc2Cl)c(C)c1NC(=O)COCc1cc(-c2ccc3c(c2)OCO3)on1,112.2,12.0
CCCCC(=O)OC1=C(C(=O)c2ccccc2)N(CC)S(=O)(=O)c2ccccc21,15.1,.
CC(=O)N1CCN(Cc2csc(Nc3ccccc3)n2)CC1,105.5,-6.0
O=C(Nc1ccc2ccccc2c1)c1ccco1,98.0,.
Cc1cc(N/C=C2/C(=O)c3sccc3N(Cc3cccc(F)c3)S2(=O)=O)no1,101.6,-22.0
COC(=O)[C@@H]1CC(=O)O[C@H](C)C/C=C/C=C/[C@H](O)[C@H](C)C[C@H](CC=O)[C@H](OC2O[C@H](C)[C@@H](OC3C[C@@](C)(O)[C@@H](OC(=O)CC(C)C)[C@H](C)O3)[C@H](N(C)C)[C@H]2O)[C@H]1OC (some centres undefined),-0.6*,.
SMILES,Sa growth inh,S aureus helic
CN(C)C(=O)COc1ncnc2scc(-c3ccccc3)c12,82.5,-11.0
CC(O)CN=c1cc(-c2ccccc2)oc2ccc(Cl)cc12 (centres undefined),68.2,39.0
Oc1c(CN2CCCCC2)ccc2cccnc12,59.4,7.0
CCCCNC(=S)Nc1ccc(OC)cc1,110.3,-9.0
CCn1c(=NC(=O)c2ccccc2OC)sc2cc(Br)ccc21,.,-11.0
Oc1c(C(O)(C(F)(F)F)C(F)(F)F)ccc2cccnc12,-0.3*,13.0
c1c(SSc2cn3c(n2)CCC3)nc2n1CCC2,-0.6*,3.0
O=C1c2ccccc2C(=O)c2sccc21,1.6*,-18.0
O=C(Nc1nn2cnnc2s1)c1ccc(S(=O)(=O)N2CCc3ccccc3C2)cc1,96.8,16.0
O=C(O)c1cn(-c2ccc(F)cc2)c2cc(N3CCNCC3)c(F)cc2c1=O,-0.9*,.
COc1ccc(-c2nnc(NC(=O)c3ccc(S(=O)(=O)N4CCCc5ccccc54)cc3)o2)cc1,92.2,5.0
NC[C@H]1O[C@H](OC2[C@@H](N)C[C@@H](N)[C@H](O[C@H]3O[C@H](CO)[C@@H](O)[C@H](N)[C@H]3O)[C@H]2O)[C@H](O)[C@@H](O)[C@@H]1O (some centres undefined),99.4,.
CC(C)(C)C(O)(CCc1ccccc1)Cn1cncn1 (centres undefined),102.5,-11.0
CN(CC(=O)Nc1ccc(N2CCOCC2)cc1)CC(=O)Nc1ccccc1C(=O)c1ccccc1,85.1,19.0
Cc1ccc(C)c(-c2nnc(NC(=O)c3cccc(S(C)(=O)=O)c3)o2)c1,5.5*,12.0
CCC(C)(C)C1CCC(=NNC(=O)Cc2cccn2C)CC1 (centres undefined),90.0,-8.0
CC1(O)N(CC(=O)O)C(=O)OC12CCCCC2 (centres undefined),87.1,0.0
COC(=O)C1=C(C(=O)c2ccccc2)C(c2ccccc2)n2ncnc2N1 (centres undefined),101.7,11.0
Cc1nnc(SCC(=O)N(CC(C)C)C2CCS(=O)(=O)C2)s1 (centres undefined),91.3,26.0*
CCS(=O)(=O)c1ncc(Cl)c(C(=O)NCc2ccccc2)n1,66.0,.
CCc1ccc2oc(-c3ccccc3)cc(=NCc3cccnc3)c2c1,96.4,48.0*
CCOC(=O)c1cc2ncc(C(F)(F)F)cc2s1,93.3,.
CC1(C)S[C@@H]2[C@H](NC(=O)[C@H](NC(=O)N3CCNC3=O)c3ccccc3)C(=O)N2C1C(=O)O (some centres undefined),-1.3*,.
Cc1c(Sc2ccc(Cl)cc2)cnn1C(=O)Nc1cccc(C(F)(F)F)c1,4.5*,.
O=C(N[C@H](CO)[C@H](O)c1ccc([N+](=O)[O-])cc1)C(Cl)Cl,-0.1*,.
SMILES,Sa growth inh,S aureus helic
CS(=O)(=O)c1sc(C#N)c2c1C(=O)CCC2,0.4*,4.0
Cc1ccc2c(c1)c1c3n2CC(O)CN=C3CCC1 (centres undefined),93.0,20.0
CC(CCC(=O)NC1CCCCC1)C(=O)O (centres undefined),113.2,14.0
CCOC(=O)/C(C#N)=C1\C(=O)Nc2ccccc21,103.6,0.0
CCn1c(C(=O)N2CCC(C(=O)NCc3ccccc3)CC2)cc2sccc21,94.8,5.0
CCOC(=O)CCCN1c2ccccc2CCC1C(=O)OCC (centres undefined),103.0,0.0
CC(=O)Nc1nnc(-c2cccs2)o1,.,-4.0
CSC1=C(C#N)C(c2ccco2)C(C(=O)Nc2ccccc2C)=C(C)N1 (centres undefined),109.3,4.0
CN(C)C(=O)COC(=O)c1ccccc1I,104.0,-10.0
CC(=O)Nc1ccc(NC(=O)[C@@H](NC(=O)c2ccc(F)cc2)C(C)C)cc1,93.9,-3.0
CCOC(=O)CCn1cc(F)c(=O)[nH]c1=O,94.8,8.0
Oc1ccc(-c2n[nH]c(=S)n2CC2CCCO2)cc1 (centres undefined),80.2,-7.0
CCOc1ccc(/C(O)=C2\C(=O)C(=O)N(CCN(CC)CC)C2c2ccc(Cl)cc2)cc1C (centres undefined),103.6,6.0
CCOc1ccc(C(C)(C)C)cc1S(=O)(=O)n1c(C)nc2ccccc21,85.7,-27.0
COc1cccc(CNC(=O)c2cc(C(C)C)[nH]n2)c1,74.6,6.0
N#C/C(C(N)=O)=C1/C(=O)Nc2ccc(Br)cc21,9.1*,12.0
O=C(Nc1ncc(Cc2ccccc2Cl)s1)c1ccco1,.,-8.0
N#Cc1ccc(-c2ccc(OCc3ncc(-c4ccccc4)o3)cc2)cc1,83.6,5.0
O=C1CCCN1c1ccc(S(=O)(=O)Nc2ccc3oc4c(c3c2)CCCC4)cc1,115.2,6.0
COc1cc(Cc2cnc(N)nc2N)cc(OC)c1OC,-1.0*,.
O=C(Nc1nnc(-c2ccccc2)o1)c1ccccc1,0.0*,15.0
CN(CC1CCCO1)S(=O)(=O)c1ccc(C(=O)Nc2ccc3c(c2)C(=O)NC3=O)cc1 (centres undefined),95.7,-9.0
Cn1c(-c2ccccc2)cc(C=Nc2ccccc2)c1O,4.0*,1.0
Cc1ccc(C(=O)OCCN2CCCCC2)cc1,90.5,6.0
Brc1ccc(Cn2ncc3ccccc32)cc1,86.7,17.0
SMILES,Sa growth inh,S aureus helic
Cc1n[nH]c(C)c1CCC(=O)O,108.0,5.0
NC(=NCCCCCCN=C(N)/N=C(\N)Nc1ccc(Cl)cc1)/N=C(\N)Nc1ccc(Cl)cc1,-0.8*,.
Cc1cc2ccccn2c1C(=O)Nc1ccccc1,86.7,-4.0
CCOC(=O)c1cccc2c1-c1ccccc1/C2=N/O,44.3*,4.0
c1ccc(-c2nn(-c3ccccc3)c3c2cnc2ccccc23)cc1,109.3,13.0
Cc1cc(/C=N/n2cnc3c(cnn3-c3ccccc3)c2=O)c(C)n1CC(C)C,100.2,7.0
